Laboratory results published in the supplement of paper PMC10849652.
The full data set covers some 8,800 targets. This sample favours those with a hit. About 0.5% of all pairs of compound and target were hits.

Experiments:
Assay in all cases: log2 fold change, soluble protein after heating vs DMSO (PISA); higher = thermal stabilisation; K562 lysate, 10 uM; active = over 0.2 and 3.5 SD of the protein, either way, in both replicates (recomputed)
[1] = compound: NCC(=O)Nc1ccc(-n2nc(C(F)(F)F)cc2-c2ccc3c(ccc4ccccc43)c2)cc1
In short: (§1)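 Following dounce homogenisation of K562 pellets in PBS pH 7.4 with 1 mM MgCl2, crude extract at 1 mg/mL protein was incubated for 30 min with 10 μM compound. Aliquots were then heated for 3 min over 48°C-58°C and pooled, NP-40 was added to 0.5% at 4°C, and soluble protein was recovered as the supernatant at 21,000xg for 90 min. Channel-sum-equalised TMTpro 16plex LC-MS/MS quantified this protein. Each value, from duplicates, is a log-two fold change in thermal stability relative to solvent controls.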

vorinostat = compound: O=C(CCCCCCC(=O)Nc1ccccc1)NO [vorinostat]
In short: as §1

silmitasertib = compound: O=C(O)c1ccc2c(c1)nc(Nc1cccc(Cl)c1)c1ccncc12 [silmitasertib]
In short: as §1

[2] = compound: O=C1NC(=O)C(c2cnc3ccccn23)=C1c1cn2c3c(cc(F)cc13)CN(C(=O)N1CCCCC1)CC2
In short: as §1

entospletinib = compound: c1cn2cc(-c3ccc4cn[nH]c4c3)nc(Nc3ccc(N4CCOCC4)cc3)c2n1 [entospletinib]
In short: as §1

Measured: log2 fold change

ATG7 (UniProt O95352)
active: vorinostat -0.47
inactive: [1] 0.008 | silmitasertib 0.005 | [2] -0.005 | entospletinib 0.001

CCT6A (UniProt P40227)
inactive: [1] 0.004 | vorinostat 0.049 | silmitasertib -0.005 | [2] 0.012 | entospletinib 0.024

CAPN15 (UniProt O75808)
active: vorinostat -0.504
inactive: [1] 0.028 | silmitasertib -0.016 | [2] -0.081 | entospletinib -0.043

CEP152 (UniProt O94986)
inactive: [1] 0.025 | vorinostat -0.167 | silmitasertib 0.039 | [2] 0.089 | entospletinib -0.04

ATE1 isoform 2 (UniProt O95260)
active: vorinostat -0.444
inactive: [1] -0.068 | silmitasertib 0.041 | [2] -0.01 | entospletinib -0.008

BUD23 isoform 3 (UniProt O43709)
inactive: [1] 0.007 | vorinostat 0.014 | silmitasertib -0.07 | [2] -0.021 | entospletinib 0.055

CCNY (UniProt Q8ND76)
Sequence of UniProt Q8ND76 (Q8ND76 whole entry, looked up): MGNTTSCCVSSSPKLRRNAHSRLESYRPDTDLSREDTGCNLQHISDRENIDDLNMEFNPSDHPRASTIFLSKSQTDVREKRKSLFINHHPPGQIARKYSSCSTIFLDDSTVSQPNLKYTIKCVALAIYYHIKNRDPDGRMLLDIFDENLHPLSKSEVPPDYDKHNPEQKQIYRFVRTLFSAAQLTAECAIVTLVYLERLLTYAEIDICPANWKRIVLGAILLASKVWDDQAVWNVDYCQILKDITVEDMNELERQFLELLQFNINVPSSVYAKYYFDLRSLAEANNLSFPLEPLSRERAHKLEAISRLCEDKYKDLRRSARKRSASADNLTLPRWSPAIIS
inactive: [1] 0.076 | silmitasertib -0.018 | [2] -0.002 | entospletinib -0.074
active: vorinostat -0.822

CDK11B (UniProt P21127)
active: entospletinib 0.255
inactive: [1] 0.009 | vorinostat -0.115 | silmitasertib 0.065 | [2] -0.023

CCDC51 (UniProt Q96ER9)
inactive: [1] 0.002 | vorinostat 0.153 | silmitasertib 0.011 | [2] 0.015 | entospletinib -0.046

CCDC25 (UniProt Q86WR0)
inactive: [1] 0.025 | vorinostat 0.025 | silmitasertib -0.032 | [2] -0.011 | entospletinib 0.009

CHCHD4 isoform 2 (UniProt Q8N4Q1)
inactive: [1] 0.06 | vorinostat 0.207 | silmitasertib -0.145 | [2] -0.027 | entospletinib 0.01

CALB2 (UniProt P22676)
inactive: [1] 0.067 | vorinostat 0.156 | silmitasertib 0.017 | [2] 0.063 | entospletinib 0.019

ATG4B (UniProt Q9Y4P1)
active: vorinostat -0.274
inactive: [1] -0.009 | silmitasertib 0.043 | [2] -0.014 | entospletinib 0.021

CDK5RAP1 (UniProt Q96SZ6)
Sequence of UniProt Q96SZ6 (Q96SZ6 whole entry, looked up): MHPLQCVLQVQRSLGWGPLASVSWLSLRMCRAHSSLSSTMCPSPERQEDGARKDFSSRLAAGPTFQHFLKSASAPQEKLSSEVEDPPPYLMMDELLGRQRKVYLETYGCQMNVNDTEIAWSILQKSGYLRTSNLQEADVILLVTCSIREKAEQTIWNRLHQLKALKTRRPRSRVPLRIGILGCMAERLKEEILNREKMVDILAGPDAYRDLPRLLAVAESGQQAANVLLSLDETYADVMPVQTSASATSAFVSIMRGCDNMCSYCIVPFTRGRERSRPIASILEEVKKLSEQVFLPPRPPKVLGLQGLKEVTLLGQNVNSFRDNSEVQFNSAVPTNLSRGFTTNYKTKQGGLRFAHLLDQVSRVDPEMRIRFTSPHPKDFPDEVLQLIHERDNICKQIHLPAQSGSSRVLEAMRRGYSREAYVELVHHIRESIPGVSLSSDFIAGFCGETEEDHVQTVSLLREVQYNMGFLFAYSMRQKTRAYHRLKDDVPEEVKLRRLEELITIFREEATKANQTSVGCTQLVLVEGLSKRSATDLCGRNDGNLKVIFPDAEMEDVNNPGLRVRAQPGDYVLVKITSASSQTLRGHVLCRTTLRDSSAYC
inactive: [1] 0.011 | vorinostat 0.036 | silmitasertib -0.07 | [2] 0.016 | entospletinib 0.029

CDC7 (UniProt O00311)
inactive: [1] 0.086 | vorinostat -0.152 | silmitasertib -0.077 | [2] -0.01 | entospletinib 0.007

CCNA2 (UniProt P20248)
inactive: [1] 0.005 | vorinostat 0.075 | silmitasertib -0.06 | [2] -0.026 | entospletinib -0.011

CHD3 isoform 3 (UniProt Q12873)
active: vorinostat -0.316
inactive: [1] 0.022 | silmitasertib 0.032 | [2] -0.004 | entospletinib 0.002

CACUL1 (UniProt Q86Y37)
inactive: [1] 0.176 | silmitasertib 0.024 | [2] -0.081 | entospletinib -0.056
active: vorinostat -0.543

ATG4A (UniProt Q8WYN0)
inactive: [1] -0.059 | silmitasertib 0.034 | [2] 0.001 | entospletinib 0.004
active: vorinostat -0.543

CDC16 (UniProt Q13042)
inactive: [1] -0.068 | silmitasertib 0.023 | [2] -0.006 | entospletinib -0.015
active: vorinostat -0.265

CDKN1C (UniProt P49918)
Sequence of UniProt P49918 (P49918 whole entry, looked up): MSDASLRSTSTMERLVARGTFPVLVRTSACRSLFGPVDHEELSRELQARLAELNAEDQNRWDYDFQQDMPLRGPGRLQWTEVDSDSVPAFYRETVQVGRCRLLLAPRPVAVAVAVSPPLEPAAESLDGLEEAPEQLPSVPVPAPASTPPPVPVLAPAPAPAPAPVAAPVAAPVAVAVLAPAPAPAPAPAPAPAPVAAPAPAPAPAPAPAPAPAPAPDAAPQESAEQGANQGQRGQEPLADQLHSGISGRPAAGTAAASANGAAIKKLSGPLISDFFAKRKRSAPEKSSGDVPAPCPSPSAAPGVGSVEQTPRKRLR
inactive: [1] 0.124 | vorinostat 0.058 | silmitasertib -0.029 | [2] 0.134 | entospletinib 0.048

CENPQ (UniProt Q7L2Z9)
Sequence of UniProt Q7L2Z9 (Q7L2Z9 whole entry, looked up): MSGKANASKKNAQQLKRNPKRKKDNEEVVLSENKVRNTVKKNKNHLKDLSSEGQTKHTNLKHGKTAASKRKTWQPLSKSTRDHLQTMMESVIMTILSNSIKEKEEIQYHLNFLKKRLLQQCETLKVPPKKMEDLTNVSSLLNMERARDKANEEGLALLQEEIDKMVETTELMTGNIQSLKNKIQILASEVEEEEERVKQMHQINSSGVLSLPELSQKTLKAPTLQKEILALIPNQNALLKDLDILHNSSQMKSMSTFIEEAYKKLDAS
inactive: [1] -0.016 | vorinostat 0.061 | silmitasertib -0.014 | [2] 0.028 | entospletinib 0.047

BCL2L12 (UniProt Q9HB09)
inactive: [1] 0.031 | vorinostat -0.033 | silmitasertib 0.1 | [2] -0.085 | entospletinib -0.129

CEP76 (UniProt Q8TAP6)
inactive: [1] -0.1 | vorinostat -0.055 | silmitasertib 0.027 | [2] -0.051 | entospletinib 0.039

C3 (UniProt P01024)
Sequence of UniProt P01024 (P01024 whole entry, looked up): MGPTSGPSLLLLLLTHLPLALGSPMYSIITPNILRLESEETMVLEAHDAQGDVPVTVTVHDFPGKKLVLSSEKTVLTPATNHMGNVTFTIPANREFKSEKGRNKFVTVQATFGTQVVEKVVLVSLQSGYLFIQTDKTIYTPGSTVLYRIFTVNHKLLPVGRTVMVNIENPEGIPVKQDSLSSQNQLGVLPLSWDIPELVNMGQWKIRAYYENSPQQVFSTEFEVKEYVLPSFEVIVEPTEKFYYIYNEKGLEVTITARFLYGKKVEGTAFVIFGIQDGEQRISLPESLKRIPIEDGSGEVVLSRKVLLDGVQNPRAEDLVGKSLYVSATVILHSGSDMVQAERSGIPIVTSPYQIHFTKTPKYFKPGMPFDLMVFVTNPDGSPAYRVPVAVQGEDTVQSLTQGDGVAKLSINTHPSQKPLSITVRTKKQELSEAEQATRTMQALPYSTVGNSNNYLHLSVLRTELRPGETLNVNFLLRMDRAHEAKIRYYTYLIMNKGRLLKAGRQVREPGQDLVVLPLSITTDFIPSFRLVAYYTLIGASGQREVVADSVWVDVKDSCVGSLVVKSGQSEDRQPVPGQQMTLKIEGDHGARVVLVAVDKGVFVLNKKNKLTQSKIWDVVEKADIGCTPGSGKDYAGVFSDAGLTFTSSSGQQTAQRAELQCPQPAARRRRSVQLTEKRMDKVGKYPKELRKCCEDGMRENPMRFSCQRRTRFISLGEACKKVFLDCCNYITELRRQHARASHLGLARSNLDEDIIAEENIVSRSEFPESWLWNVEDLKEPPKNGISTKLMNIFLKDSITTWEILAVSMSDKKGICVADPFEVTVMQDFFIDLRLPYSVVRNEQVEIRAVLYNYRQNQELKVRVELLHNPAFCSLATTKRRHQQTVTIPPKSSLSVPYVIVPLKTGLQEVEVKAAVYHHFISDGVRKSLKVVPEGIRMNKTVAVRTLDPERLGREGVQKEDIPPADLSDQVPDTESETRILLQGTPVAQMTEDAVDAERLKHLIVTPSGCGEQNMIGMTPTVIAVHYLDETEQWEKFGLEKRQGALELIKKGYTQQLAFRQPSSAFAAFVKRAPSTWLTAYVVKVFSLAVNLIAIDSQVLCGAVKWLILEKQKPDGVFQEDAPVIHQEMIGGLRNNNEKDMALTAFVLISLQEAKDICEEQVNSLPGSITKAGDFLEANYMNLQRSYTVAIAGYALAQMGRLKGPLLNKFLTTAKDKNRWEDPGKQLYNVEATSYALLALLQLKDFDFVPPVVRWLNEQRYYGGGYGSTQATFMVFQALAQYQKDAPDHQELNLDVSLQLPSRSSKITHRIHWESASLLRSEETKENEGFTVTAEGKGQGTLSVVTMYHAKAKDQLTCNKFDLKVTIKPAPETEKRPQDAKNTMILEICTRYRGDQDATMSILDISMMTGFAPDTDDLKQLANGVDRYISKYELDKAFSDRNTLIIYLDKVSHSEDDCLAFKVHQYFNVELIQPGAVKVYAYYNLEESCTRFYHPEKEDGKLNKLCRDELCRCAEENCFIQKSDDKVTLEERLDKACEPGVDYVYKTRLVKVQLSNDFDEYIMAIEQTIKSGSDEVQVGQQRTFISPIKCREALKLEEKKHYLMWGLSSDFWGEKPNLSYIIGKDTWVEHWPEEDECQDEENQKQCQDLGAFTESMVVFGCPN
inactive: [1] 0.024 | vorinostat -0.098 | silmitasertib 0.008 | [2] 0.062 | entospletinib -0.036

ATAD1 (UniProt Q8NBU5)
inactive: [1] -0.047 | silmitasertib 0.021 | [2] 0.002 | entospletinib 0.008
active: vorinostat -0.617

BRD4 (UniProt O60885)
inactive: [1] 0.01 | vorinostat -0.115 | silmitasertib -0.011 | [2] -0.02 | entospletinib -0.028

AUH (UniProt Q13825)
inactive: [1] 0.1 | vorinostat -0.068 | silmitasertib 0.017 | [2] -0.063 | entospletinib -0.11

CAMKK2 (UniProt Q96RR4)
active: vorinostat -0.325
inactive: [1] 0.081 | silmitasertib 0.074 | [2] -0.02 | entospletinib 0.039

ATP5PF isoform 2 (UniProt P18859)
Sequence of UniProt P18859 (P18859 whole entry, looked up): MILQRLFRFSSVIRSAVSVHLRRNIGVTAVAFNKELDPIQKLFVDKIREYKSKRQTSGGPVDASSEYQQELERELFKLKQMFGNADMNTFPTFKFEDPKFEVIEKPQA
inactive: [1] -0.002 | vorinostat 0.206 | silmitasertib -0.116 | [2] 0.053 | entospletinib -0.003

ATXN2 (UniProt Q99700)
active: vorinostat -0.282
inactive: [1] 0.024 | silmitasertib -0.01 | [2] -0.005 | entospletinib -0.008

CASP3 (UniProt P42574)
inactive: [1] -0.031 | vorinostat 0.058 | silmitasertib -0.02 | [2] 0.007 | entospletinib -0.027

BORCS5 (UniProt Q969J3)
inactive: [1] -0.061 | vorinostat 0.136 | silmitasertib 0.008 | [2] 0.026 | entospletinib -0.115

C9orf72 (UniProt Q96LT7)
inactive: silmitasertib -0.045 | [2] -0.015 | entospletinib -0.129
active: vorinostat 0.919

CDCA8 (UniProt Q53HL2)
inactive: [1] 0.066 | vorinostat 0.13 | silmitasertib -0.093 | entospletinib 0.112

CDC25A (UniProt P30304)
Sequence of UniProt P30304 (P30304 whole entry, looked up): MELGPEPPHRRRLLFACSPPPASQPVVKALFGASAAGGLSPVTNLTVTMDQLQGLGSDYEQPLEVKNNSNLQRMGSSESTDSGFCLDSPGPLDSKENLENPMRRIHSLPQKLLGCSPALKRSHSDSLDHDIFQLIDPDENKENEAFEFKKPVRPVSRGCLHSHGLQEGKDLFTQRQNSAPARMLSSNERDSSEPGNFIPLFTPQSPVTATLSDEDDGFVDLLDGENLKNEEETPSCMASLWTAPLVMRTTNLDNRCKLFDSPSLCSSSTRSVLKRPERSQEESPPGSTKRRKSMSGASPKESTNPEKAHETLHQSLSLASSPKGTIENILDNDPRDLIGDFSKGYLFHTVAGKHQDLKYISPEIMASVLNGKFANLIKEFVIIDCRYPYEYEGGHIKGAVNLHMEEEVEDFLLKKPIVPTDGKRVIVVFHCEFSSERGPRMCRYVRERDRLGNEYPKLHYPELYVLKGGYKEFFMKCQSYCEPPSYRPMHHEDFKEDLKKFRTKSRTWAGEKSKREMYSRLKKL
inactive: silmitasertib 0.084 | [2] -0.172
active: vorinostat -1.01

CCND3 (UniProt P30281)
inactive: vorinostat -0.051 | silmitasertib 0.017 | [2] 0.086 | entospletinib 0.062

CAMK1 (UniProt Q14012)
Sequence of UniProt Q14012 (Q14012 whole entry, looked up): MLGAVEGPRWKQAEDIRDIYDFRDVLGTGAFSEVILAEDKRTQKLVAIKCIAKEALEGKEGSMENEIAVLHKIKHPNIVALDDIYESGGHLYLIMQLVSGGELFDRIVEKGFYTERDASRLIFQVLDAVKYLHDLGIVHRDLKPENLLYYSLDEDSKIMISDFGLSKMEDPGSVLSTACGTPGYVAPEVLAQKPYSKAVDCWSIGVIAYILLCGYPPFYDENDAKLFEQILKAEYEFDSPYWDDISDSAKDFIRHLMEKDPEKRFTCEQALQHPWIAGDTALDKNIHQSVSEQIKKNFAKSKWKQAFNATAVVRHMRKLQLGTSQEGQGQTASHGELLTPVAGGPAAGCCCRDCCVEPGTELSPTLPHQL
inactive: [1] -0.13 | vorinostat 0.027 | silmitasertib -0.059 | [2] 0.062 | entospletinib 0.115

CEP295 isoform 3 (UniProt Q9C0D2)
inactive: vorinostat -0.004 | silmitasertib 0.076 | [2] -0.076 | entospletinib 0.087

CAD (UniProt H7BZB3)
inactive: [1] 0.113 | vorinostat -0.54 | silmitasertib -0.006 | entospletinib -0.008

C6orf120 (UniProt Q7Z4R8)
inactive: vorinostat 0.273 | silmitasertib -0.075

BICRA (UniProt Q9NZM4)
inactive: vorinostat 0.11 | silmitasertib -0.203 | [2] -0.076

CELF1 isoform 4 (UniProt Q92879)
inactive: [1] 0.065 | silmitasertib 0.019 | [2] 0.022 | entospletinib 0.013
active: vorinostat -0.347

ATE1 (UniProt O95260)
inactive: [2] 0.028

CEP57L1 (UniProt Q8IYX8)
inactive: vorinostat -0.23 | silmitasertib 0.133 | [2] -0.044 | entospletinib -0.029

BUD13 (UniProt Q9BRD0)
inactive: vorinostat 0.136 | silmitasertib 0.054 | [2] 0.036 | entospletinib -0.046

CFDP1 (UniProt Q9UEE9)
inactive: [1] -0.009 | vorinostat 0.095 | silmitasertib -0.05 | [2] -0.078 | entospletinib -0.012

ATG4D (UniProt Q86TL0)
inactive: [2] 0.117 | entospletinib 0.004

ATPSCKMT (UniProt Q6P4H8)
inactive: [2] 0 | entospletinib 0.105

CENPV (UniProt Q7Z7K6)
inactive: [1] 0.396 | [2] 0.039 | entospletinib 0.084

C15orf39 (UniProt Q6ZRI6)
active: vorinostat -0.513
inactive: silmitasertib 0.008 | [2] -0.025 | entospletinib -0.147

CASP7 isoform 3 (UniProt P55210)
Sequence of UniProt P55210 (P55210 whole entry, looked up): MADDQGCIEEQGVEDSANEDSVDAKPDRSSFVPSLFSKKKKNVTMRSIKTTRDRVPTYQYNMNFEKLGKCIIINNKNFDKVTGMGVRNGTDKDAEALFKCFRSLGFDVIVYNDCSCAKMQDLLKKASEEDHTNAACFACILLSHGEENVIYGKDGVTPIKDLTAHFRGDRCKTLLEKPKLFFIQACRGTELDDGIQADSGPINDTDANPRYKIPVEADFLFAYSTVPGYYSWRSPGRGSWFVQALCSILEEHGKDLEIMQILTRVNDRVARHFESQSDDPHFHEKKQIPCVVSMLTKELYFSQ
inactive: vorinostat -0.254 | silmitasertib 0.113 | [2] 0.01 | entospletinib 0.063

CDK1 (UniProt P06493)
inactive: [1] 0.029 | vorinostat -0.049 | [2] -0.055 | entospletinib 0.006

C18orf25 isoform 2 (UniProt Q96B23)
Sequence of UniProt Q96B23 (Q96B23 whole entry, looked up): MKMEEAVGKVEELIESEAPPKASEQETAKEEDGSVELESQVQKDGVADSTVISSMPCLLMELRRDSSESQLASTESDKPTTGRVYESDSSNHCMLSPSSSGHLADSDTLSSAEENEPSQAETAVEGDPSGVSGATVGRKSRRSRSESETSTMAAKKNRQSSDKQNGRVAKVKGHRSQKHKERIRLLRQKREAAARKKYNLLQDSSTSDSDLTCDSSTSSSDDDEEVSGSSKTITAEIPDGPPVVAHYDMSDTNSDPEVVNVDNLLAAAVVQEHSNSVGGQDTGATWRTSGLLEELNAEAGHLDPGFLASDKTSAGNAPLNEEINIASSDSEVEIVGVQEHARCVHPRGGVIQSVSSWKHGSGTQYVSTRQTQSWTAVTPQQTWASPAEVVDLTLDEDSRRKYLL
inactive: [1] -0.014 | vorinostat -0.034 | silmitasertib -0.067 | entospletinib 0.038

C8orf88 (UniProt P0DMB2)
active: vorinostat -0.455
inactive: silmitasertib 0.056 | [2] 0.024

CCDC130 (UniProt P13994)
inactive: vorinostat -0.003 | silmitasertib 0.173 | [2] -0.306 | entospletinib -0.076

CDKL5 (UniProt O76039)
inactive: [1] 0.037 | [2] 0.011 | entospletinib 0.017

CEP120 (UniProt Q8N960)
inactive: [1] 0.261 | vorinostat 0.042 | silmitasertib -0.075 | [2] 0.135 | entospletinib -0.13
